LMP1 NFkB inh: inhibitors of Epstein-Barr LMP1-induced NF-kappaB reporter. 350,000 compounds, 0.69% hits. inhibition, % at 12.5 µM. LMP1-induced NF-kappaB luciferase reporter cells, luminescence; in the data active = inhibition above about 41%
TWEAK Fn14 block: TWEAK-Fn14 signaling inhibition; TWEAK-stimulated Fn14 reporter cells, luciferase luminescence, 8 h; inhibition, % at 10 µM; 360,000 compounds, 2% hits; AID 1159606; in the data active = inhibition above about 50%
TROY NFkB inh: TROY signaling inhibition | Q293 LMP1-TROYcd NF-kB luciferase reporter, 4 h | inhibition, % at 10 µM | 360,000 compounds, 0.98% hits | AID 1347056;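 active = compounds whose plate-normalised and pattern-corrected inhibition of the luciferase reporter signal at the single screening dose is 50% or more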
HSF1 inhib: HSF1 inhibition; NIH3T3-HGL HSE-luciferase, MG132-induced, luminescence 8 h; stronger effect = lower value; activity change, negative = inhibition, % at 7.5 µM (by protocol); 300,000 compounds, 0.77% hits;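 active = more than half of replicate wells show activity change below -50%, luminescence cut by over half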;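 note: luciferase reports HSF-1 transcriptional activity via heat shock element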
LGR2 inh: inhibitors of bursicon-induced Drosophila LGR2 receptor cAMP signaling; HEK293 LGR2, CRE-luciferase, bursicon-stimulated, 4 h; inhibition, % at 9.99 µM; 380,000 compounds, 0.35% hits; AID 720647;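 active = drop in luminescence signal, shown as inhibition above about 50% in the replicate tests, limit read from the data, passing the limit was not always enough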;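 note: agonist challenge used bursicon conditioned medium at about half maximal strength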
HSF1 activator: increases HSF-1 driven luciferase reporter signal. activation, % at 9 µM. AID 504408. 300,000 compounds, 1.7% hits. NIH3T3-HGL HSF-1 luciferase reporter, MG132, 8 h; 100% = twice DMSO control signal;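 active = mean replicate activation of at least 50% with a set share of replicates each reaching 50%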
Hits are given with their value; - = inactive; ? = inconclusive; . = no result given. An excerpt weighted towards active compounds, which were near 3.6% of everything screened.

SMILES	LMP1 NFkB inh	TWEAK Fn14 block	TROY NFkB inh	HSF1 inhib	LGR2 inh	HSF1 activator
Cc1ccc(C(c2nnnn2C2CCCC2)N2CCc3ccccc32)cc1 (configuration not stated)	-	-	-	-	-	59
Cc1ccc(-c2csc(NC(=O)c3cccc([N+](=O)[O-])c3)n2)cc1	-	-	-	-	.	64
CC(=O)Nc1nc(C)c(-c2csc(Nc3cccc(C(C)=O)c3)n2)s1	-	-	-	-	-	-
Clc1ccccc1-c1nc(-c2ccccc2)n[nH]1	-	-	-	-	.	54
COc1ccc2c3c([nH]c2c1)[C@H](CO)N(C(=O)C1CCC1)CC31CCN(C)CC1	.	.	.	.	-	.
COc1ccccc1NC(=O)c1ccc([N+](=O)[O-])o1	.	.	.	-86	-	-
Cc1ccc(C(=O)N/N=C/c2cccc(OC(=O)/C=C/c3ccco3)c2)cn1	-	-	-	-	-	-
O=C(CSc1nnc(SCc2ccccc2)s1)N/N=C/c1c[nH]c2ccccc12	-	-	-	-	-	-
CCOc1cc(/C=N/NC(=O)COc2ccc(Cl)cc2)ccc1OS(=O)(=O)c1ccccc1	-	53.7	-	-	.	-
Brc1ccc(N=Nc2ccc3ccccc3n2)cc1	63.1	99.1	75.8	-	95.3	.
O=C(Oc1c(Br)cc(C(=S)N2CCOCC2)cc1Br)c1ccc(Cl)cc1	-	-	-	-	-	-
O=C(O)/C=C/c1cccc(NS(=O)(=O)c2ccccc2)c1	-	-	-	-	-	-
C/C=C(/C)C(=O)O[C@@H]1c2c(ccc3ccc(=O)oc23)O[C@@H]1C(C)(C)OC(=O)/C(C)=C\C	-	-	-	-	58	-
Cc1nc([N+](=O)[O-])c(Sc2nc3ccccc3n2C)n1Cc1ccccc1	-	-	-	-	-	79
Cc1ccc(C(=O)Cc2cc3ccccc3oc2=O)c(C)c1	-	-	-	-	-	85.5
COc1ccc(-c2csc3ncnc(N4CCN(c5cccc(OC)c5)CC4)c23)cc1	-	54	-	-	-	-
C/C(=N\Nc1ccc([N+](=O)[O-])cc1)c1ccco1	-	-	-	-	-	55
Cc1cccc(OCC(=O)O/N=C(\N)c2ccccn2)c1	-	-	-	-	-	-
Cc1ccc(-c2nc(C(Cl)Cl)c3ccccc3n2)cc1	-	-	-	-	-	-
CCCSc1nsc(NC(=O)CC)n1	-	-	-	-	-	-
COc1ccc(NC(=O)c2ccc3c(c2)NC(=O)CS3)cc1S(=O)(=O)Nc1ccc(Br)cc1	-	-	-	-	-	-
O=c1oc2cc(O)ccc2cc1S(=O)(=O)c1ccccc1	-	-	-	-	-	?
COc1cc2cc3c(N)c(C(=O)NCc4ccco4)sc3nc2cc1OC	-	-	-	-	.	-
CCCCSC(=S)NC1CCS(=O)(=O)C1 (configuration not stated)	-	57	-	-	-	-
O=C(Nc1cccc(NC(=O)c2ccccc2Cl)c1)c1ccc([N+](=O)[O-])o1	-	-	-	-	-	97
SMILES	LMP1 NFkB inh	TWEAK Fn14 block	TROY NFkB inh	HSF1 inhib	LGR2 inh	HSF1 activator
Cc1cccc(C)c1NC(=O)CN(C)C(=O)C1CCN(c2ncnc3sc(C)c(C)c23)CC1	-	-	-	-	-	-
C[C@H]1CN([C@@H](C)CO)C(=O)c2cc(NC(=O)Nc3ccc(F)cc3)ccc2O[C@H]1CN(C)Cc1ccc(C(=O)O)cc1	.	.	.	.	-	.
Cc1c(C(=O)O)sc2nc(/C=C/c3cccc(O)c3)[nH]c(=O)c12	-	-	-	-	-	-
CN(C)C(=O)c1ccc(-c2ccc3c(c2)[C@H]2[C@H](CCN2Cc2cncnc2)[C@H](CO)N3)cc1	.	.	.	.	-	.
Cc1nc(/C(N)=N/OC(=O)Cc2ccccc2)no1	-	-	-	-	.	57
CC(NC(=O)c1ccc(N(C)C)cc1)C(c1cccs1)N1CCN(C)CC1 (configuration not stated)	-	-	62.4	.	.	.
N/C(Cc1nc2ccccc2s1)=N\O	-	-	-	-	-	-
COc1ccc(C(=O)/C=C/c2ccc(N3CCCCC3)c([N+](=O)[O-])c2)c(OC)c1	-	-	-	-	-	67.8
CC1CCCN(C(=O)COC(=O)c2n[nH]c3ccccc23)C1 (configuration not stated)	61	-	-	-	.	-
CCc1ccc(OC(C)C(=O)N(Cc2ccco2)C2CCS(=O)(=O)C2)cc1 (configuration not stated)	-	-	-	-83	-	-
Cc1ccnc(SCC(=O)c2ccc(Br)cc2)c1C#N	-	-	-	-	-	90
C[C@H](CO)N1C[C@H](C)[C@H](CN(C)C(=O)Cc2ccncc2)Oc2cc(C#CC3CC3)ccc2S1(=O)=O	.	.	.	.	-	.
Clc1cccc(Cl)c1CSc1nnc2ccccn12	-	-	-	-	-	-
CC1CCCC(C)N1C(=O)CSc1ccc(-c2ccc3c(c2)OCCO3)nn1 (configuration not stated)	-	-	-	-88	-	-
Cc1ccc(N=C2SC(C(=O)NCCc3ccccc3)CC(=O)N2C)cc1C (configuration not stated)	-	-	-	-	-	69.8
CCOC(=O)C1(Cc2ccc(OC)cc2)CCN(C(=O)c2cc(C)on2)CC1	-	-	-	-	-	-
COc1ccc2c3c(n(C)c2c1)[C@H](CO)N(C(=O)Nc1ccc(F)cc1)CC31CCN(S(=O)(=O)c2cn(C)cn2)CC1	.	.	.	.	-	.
COc1ccc(S(=O)(=O)N2CCC(NC(=O)C3CCCCC3)CC2)cc1	46	80	-	-	-	-
CC1=CC(=O)C=CC1=Nc1ccc(N(C)C)cc1	.	67	-	.	-	.
CCOc1ccc(/C=C2/SC(=S)N(CCC(=O)Nc3ccc(C(=O)O)cc3)C2=O)cc1	-	-	-	-	-	-
COc1cc(C=NNc2ccccc2)ccc1OC(=O)c1ccccc1	-	-	-	.	-	.
c1ccc(OCc2cc(-c3ccccc3)no2)cc1	-	-	-	-	-	61
Cc1cccc(Cn2cc(SCC(=O)Nc3nccs3)c3ccccc32)c1	82	-	-	-	-	-
Cc1ccc(NC(=O)c2ccc(Cn3cc(Br)cn3)o2)cc1	-	-	-	-	.	226
CCCNC(=O)N1CC2(CN(C(=O)C3CCCC3)C2)c2c([nH]c3cc(OC)ccc23)[C@@H]1CO	.	.	.	.	-	.
O=C(C[C@H]1C[C@@H]2c3cc(NC(=O)C4CCOCC4)ccc3O[C@@H]2[C@H](CO)O1)NCc1ccc2c(c1)OCO2	.	.	.	.	-	.
C[C@H]1CN([C@@H](C)CO)S(=O)(=O)c2ccc(-c3cccc(C#N)c3)cc2O[C@@H]1CN(C)Cc1cccc(F)c1	.	.	.	.	-	.
COc1ccc(NC(=O)CCCn2c(=O)oc3ccccc32)cc1Cl	-	-	-	-	-	62.3
CCCNC(=O)N1C[C@@H]2[C@H](c3ccccc31)[C@H](CO)N2Cc1ccc(F)cc1	.	.	.	.	-	.
COc1ccc(C)cc1NC(=O)C(=O)NNC(=O)COc1ccc(Cl)cc1	-	-	-	-85.1	-	-

Screening results from PubChem.
